Test results published in PubChem BioAssay.
Active and inactive are the calls of the source.

Columns and labels:
[1] = anti-His antibody binders, primary screen, artefact control for SMM control protein annotation, biochemical, small-molecule microarray, 635 nm fluorescence (AID 1128); settings: anti-His Alexa647 antibody binding, higher = more signal;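 further: score merges feature fluorescence with signal-to-noise for each printed compound spot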
[2] = tested on: Human papillomavirus type 1a E7 protein (residues 1-88); test: HPV1a E7 small-molecule binders, primary screen, biochemical, small-molecule microarray, residues 1-88, 635 nm (AID 1129); settings: small-molecule microarray binding, fluorescence 635 nm; higher = more signal
[3] = biological target: Focal adhesion kinase 1 (Homo sapiens) (UniProt Q05397); test: small-molecule microarray binders of FAK, primary screen, biochemical, 635/667 nm fluorescence, BSA, DTT (AID 1130); settings: PTK2 binding, 635 nm fluorescence, higher = more signal;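 further: composite of spot emission at 667 nm and signal to noise over triplicate slides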
[4] = tested on: Fibrinogen (Alexa647-labelled); test: fibrinogen binders on compound microarrays, profiling panel, artefact control for SMM control-protein annotation, biochemical, small-molecule microarray, 635/667 nm fluorescence (AID 1131); settings: fibrinogen-A647 binding fluorescence, higher = more signal;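 further: z-score merges 667 nm fluorescence with per-spot signal-to-noise over triplicate slides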
[5] = biological target: Follistatin (Homo sapiens) (UniProt P19883); test: follistatin binders on small-molecule microarrays, primary screen, biochemical, small-molecule microarray, 635/667 nm fluorescence (AID 1132); settings: FST binding, 635 nm fluorescence, higher = more signal
[6] = biological target: Fibroblast growth factor 2 (Homo sapiens) (UniProt P09038); test: FGF2 binders on small-molecule microarrays, primary screen, biochemical, small-molecule microarray, 635/667 nm fluorescence (AID 1133); settings: small-molecule microarray binding, FGF2, fluorescence 635/667; higher = more signal
[7] = mitochondrial membrane potential change in A549 cells, profiling panel, cell-based, JC-1 fluorescence, basal, 24 h, 100 nL (AID 1138); settings: higher = more signal;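 further: A549 lung adenocarcinoma cells under basal conditions with no added stimulus; test concentration not given here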
Lefty1 = Lefty1 binders on small-molecule microarrays, primary screen, biochemical, small-molecule microarray, 635/667 nm fluorescence (AID 1139); settings: small-molecule microarray binding, fluorescence 635/667; higher = more signal
[8] = tested on: wheat germ agglutinin (Triticum aestivum), Alexa647-labelled; test: wheat germ agglutinin binders on compound microarrays, profiling panel, artefact control for SMM control-protein annotation, biochemical, small-molecule microarray, 635/667 nm fluorescence (AID 1140); settings: WGA-A647 binding, 635 nm fluorescence, higher = more signal;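 further: score merges 667 nm feature emission with signal to noise over triplicate slides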
[9] = biological target: Luciferin 4-monooxygenase (Photinus pyralis) (UniProt P08659); test: firefly luciferase enzyme inhibitors, primary screen, biochemical, luminescence, purified enzyme, 2006 set (AID 1141); settings: SteadyGlo luminescence, 30 min, higher = more signal, called active from +8 up or from −8 down;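 further: cell-free assay with purified firefly luciferase at 100 ng per well in PBS; test concentration not given here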
[10] = tested on: Wnt5a (protein binding on small-molecule microarray); test: Wnt5a binders on small-molecule microarray, primary screen, biophysical, 635/667 nm fluorescence (AID 1142); settings: 635 nm fluorescence, higher = more signal;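 further: fluorescence read at 667 nm with signal to noise per printed feature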
[11] = cell viability in Huh7 cells, primary screen, cytotoxicity control for HCV replication inhibitor project, CellTiter-Glo luminescence, basal, 48 h (AID 1143); settings: Huh7 HCV replicon, higher = more signal, called active from +8 up or from −8 down;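 further: Huh7 hepatoma cells carrying a hepatitis C replication reporter with no stimulus; test concentration not given here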
[12] = CREB reporter modulators without forskolin, primary screen, cell-based, PC12, CRE-LacZ reporter, unstimulated (AID 1145); settings: no forskolin, luminescence, 4.5 h, higher = more signal, called active from +8 up or from −8 down
[13] = CREB reporter modulators under forskolin, primary screen, cell-based, PC12, CRE-LacZ reporter, forskolin-stimulated (AID 1146); settings: luminescence, 4.5 h, higher = more signal, called active from +8 up or from −8 down;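 further: PC12 cells with 6xCRE LacZ reporter stimulated by forskolin 10 µM; beta-galactosidase reporter signal reflecting CREB driven transcription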
[14] = biological target: Streptavidin (Streptomyces avidinii) (UniProt P22629); test: streptavidin binders on small-molecule microarray, primary screen, artefact control for SMM compound annotation, biophysical, 635/667 nm fluorescence (AID 1147); settings: streptavidin binding, higher = more signal;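 further: signal reflects streptavidin binding to arrayed compounds as a control protein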
[15] = small-molecule binders of probe aInhba, primary screen, biochemical, small-molecule microarray, 635/667 nm fluorescence (AID 1148); settings: higher = more signal;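 further: score merges 667nm spot fluorescence with signal-to-noise for antibody binding to printed compounds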
Torsin-1A (Homo sapiens) [16] = biological target: Torsin-1A (Homo sapiens) (UniProt O14656); test: torsin A binders from cell lysate, primary screen, small-molecule microarray, wild-type, 635/667 nm (AID 1149); settings: COS7 hTOR1A-WT lysate, 635 nm fluorescence, higher = more signal
Torsin-1A (Homo sapiens) [17] = biological target: Torsin-1A (Homo sapiens) (UniProt O14656); test: small-molecule binders of mutant TOR1A in lysate, primary screen, cell lysate, small-molecule microarray, COS7 lysate, 635/667 nm fluorescence (AID 1150); settings: COS7 hTOR1A mutant lysate, 635 nm fluorescence, higher = more signal;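 further: score pools 667 nm emission and signal to noise measuring lysate protein binding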
[18] = tested on: Sonic hedgehog protein (Shh); test: small-molecule binders of Shh protein, primary screen, biochemical, small-molecule microarray, 635/667 nm fluorescence (AID 1151); settings: small-molecule microarray binding, 635 nm fluorescence; higher = more signal;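 further: Shh protein binding to compounds spotted on small-molecule microarray slides; score combines spot fluorescence intensity with signal-to-noise across triplicate slides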

Torsin-1A (Homo sapiens), sequence (O14656 whole entry, looked up): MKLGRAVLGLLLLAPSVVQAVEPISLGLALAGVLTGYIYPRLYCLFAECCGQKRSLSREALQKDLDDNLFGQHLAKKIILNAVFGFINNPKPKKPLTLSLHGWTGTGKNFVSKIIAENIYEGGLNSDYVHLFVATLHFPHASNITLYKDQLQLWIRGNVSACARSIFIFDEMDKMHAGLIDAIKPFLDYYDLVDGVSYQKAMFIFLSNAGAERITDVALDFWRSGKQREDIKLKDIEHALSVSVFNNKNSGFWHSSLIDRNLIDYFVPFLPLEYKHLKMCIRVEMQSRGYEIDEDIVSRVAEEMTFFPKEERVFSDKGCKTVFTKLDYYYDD
Focal adhesion kinase 1 (Homo sapiens), sequence (Q05397 whole entry, looked up): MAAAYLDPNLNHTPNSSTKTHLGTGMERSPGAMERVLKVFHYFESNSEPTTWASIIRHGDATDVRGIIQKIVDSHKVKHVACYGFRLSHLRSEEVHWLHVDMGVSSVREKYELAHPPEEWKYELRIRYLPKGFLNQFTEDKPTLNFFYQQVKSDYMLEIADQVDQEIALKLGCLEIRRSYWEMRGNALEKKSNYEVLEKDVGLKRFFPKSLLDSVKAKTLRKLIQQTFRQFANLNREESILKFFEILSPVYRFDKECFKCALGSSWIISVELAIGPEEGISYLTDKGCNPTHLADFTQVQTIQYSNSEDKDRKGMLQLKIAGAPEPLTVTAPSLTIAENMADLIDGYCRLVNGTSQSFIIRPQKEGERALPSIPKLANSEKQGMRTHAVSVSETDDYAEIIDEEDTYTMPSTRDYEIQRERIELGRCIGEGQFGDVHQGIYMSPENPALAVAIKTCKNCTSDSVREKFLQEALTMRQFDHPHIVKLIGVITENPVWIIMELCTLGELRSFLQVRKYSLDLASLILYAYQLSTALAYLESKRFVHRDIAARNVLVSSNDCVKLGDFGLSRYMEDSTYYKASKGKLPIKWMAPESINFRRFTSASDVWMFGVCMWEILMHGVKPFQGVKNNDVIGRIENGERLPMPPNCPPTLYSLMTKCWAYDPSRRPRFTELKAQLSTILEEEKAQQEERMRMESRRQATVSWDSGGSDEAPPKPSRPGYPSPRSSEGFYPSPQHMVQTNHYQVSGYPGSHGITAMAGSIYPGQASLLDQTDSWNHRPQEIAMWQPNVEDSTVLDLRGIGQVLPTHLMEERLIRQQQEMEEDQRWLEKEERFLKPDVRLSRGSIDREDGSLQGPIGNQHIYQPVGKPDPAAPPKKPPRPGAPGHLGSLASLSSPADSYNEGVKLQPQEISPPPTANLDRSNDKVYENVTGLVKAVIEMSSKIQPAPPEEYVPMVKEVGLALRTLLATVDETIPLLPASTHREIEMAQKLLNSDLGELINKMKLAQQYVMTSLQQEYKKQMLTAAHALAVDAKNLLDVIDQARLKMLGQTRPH
Luciferin 4-monooxygenase (Photinus pyralis), sequence (P08659 whole entry, looked up): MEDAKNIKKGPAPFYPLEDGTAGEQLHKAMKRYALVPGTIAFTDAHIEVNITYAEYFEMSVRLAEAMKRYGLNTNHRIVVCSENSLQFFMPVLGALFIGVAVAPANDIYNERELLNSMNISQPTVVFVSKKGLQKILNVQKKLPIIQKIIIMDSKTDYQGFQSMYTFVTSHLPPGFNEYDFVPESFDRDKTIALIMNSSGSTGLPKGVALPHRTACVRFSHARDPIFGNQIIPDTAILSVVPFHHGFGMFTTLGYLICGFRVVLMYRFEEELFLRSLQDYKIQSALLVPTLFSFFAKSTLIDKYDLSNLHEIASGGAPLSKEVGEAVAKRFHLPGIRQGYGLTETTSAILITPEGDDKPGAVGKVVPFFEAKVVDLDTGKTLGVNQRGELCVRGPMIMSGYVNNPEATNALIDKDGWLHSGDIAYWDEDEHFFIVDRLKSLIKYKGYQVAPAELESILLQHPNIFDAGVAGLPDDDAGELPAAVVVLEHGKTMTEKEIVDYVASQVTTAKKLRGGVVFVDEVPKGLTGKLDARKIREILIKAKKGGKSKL
Streptavidin (Streptomyces avidinii), sequence (P22629 whole entry, looked up): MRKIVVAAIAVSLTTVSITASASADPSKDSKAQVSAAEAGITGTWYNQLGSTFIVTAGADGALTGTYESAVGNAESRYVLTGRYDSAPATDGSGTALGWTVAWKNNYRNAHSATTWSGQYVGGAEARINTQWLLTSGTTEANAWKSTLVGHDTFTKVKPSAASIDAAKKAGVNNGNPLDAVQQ
Follistatin (Homo sapiens), sequence (P19883 whole entry, looked up): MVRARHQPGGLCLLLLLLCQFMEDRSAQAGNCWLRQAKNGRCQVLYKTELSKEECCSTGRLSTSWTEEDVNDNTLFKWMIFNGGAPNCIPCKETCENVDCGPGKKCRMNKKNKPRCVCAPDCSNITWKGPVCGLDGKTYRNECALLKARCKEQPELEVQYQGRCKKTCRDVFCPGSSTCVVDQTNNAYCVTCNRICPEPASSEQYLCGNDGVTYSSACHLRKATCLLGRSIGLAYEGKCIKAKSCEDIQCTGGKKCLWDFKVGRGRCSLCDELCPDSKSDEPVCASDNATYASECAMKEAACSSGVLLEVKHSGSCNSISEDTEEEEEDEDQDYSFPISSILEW
Fibroblast growth factor 2 (Homo sapiens), sequence (P09038 whole entry, looked up): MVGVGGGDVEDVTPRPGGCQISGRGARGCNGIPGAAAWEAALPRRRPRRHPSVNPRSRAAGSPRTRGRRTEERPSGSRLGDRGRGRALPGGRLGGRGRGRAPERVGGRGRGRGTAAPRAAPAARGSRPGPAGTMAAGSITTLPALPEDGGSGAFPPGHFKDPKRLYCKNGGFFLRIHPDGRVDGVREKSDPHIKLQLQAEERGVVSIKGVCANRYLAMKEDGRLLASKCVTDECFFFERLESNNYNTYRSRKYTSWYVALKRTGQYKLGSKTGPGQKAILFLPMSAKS

SMILES	composite z-score [1]	composite z-score [2]	composite z-score [3]	composite z-score [4]	composite z-score [5]	composite z-score [6]	z-score [7]	composite z-score (Lefty1)	composite z-score [8]	z-score [9]	composite z-score [10]	z-score [11]	z-score [12]	z-score [13]	composite z-score [14]	composite z-score [15]	composite z-score (Torsin-1A (Homo sapiens) [16])	composite z-score (Torsin-1A (Homo sapiens) [17])	composite z-score [18]
COc1cc(CO)cc(I)c1O[C@H]1C=C(C(=O)NCCO)C[C@@H](NCCc2c[nH]c3ccccc23)[C@@H]1O	0.876	0.579	-0.0981	0.824	0.792	0.243	0.898	0.28	1.21	0.47 (inactive)	0.241	-3.34 (inactive)	2.29 (inactive)	-2.33 (inactive)	0.0072	-0.0954	0.75	0.237	0.888
COCCCNC(=O)[C@@]1(Sc2ccc(C)cc2)CC(=O)N(Cc2cc(C(F)(F)F)cc(C(F)(F)F)c2)[C@@H]1c1ccc(CO)cc1I	-0.21	-1.1	0.144	-1.86	-0.993	-0.511	0.915	-1.66	-1.1	-0.503 (inactive)	-0.265	-1.47 (inactive)	1.01 (inactive)	0.264 (inactive)	-0.713	-0.123	-0.083	-0.693	-0.612
CN(C)CCCC[C@@H]1NC(=O)[C@@H]2C[C@H](C(=O)NCCCCCNC(=O)CS)[C@H](c3ccc(O)cc3)N2C1=O	1.12	1.19	-0.0662	0.946	1.52	1.65	1.3	1.65	1.23	-1.11 (inactive)	0.202	0.0694 (inactive)	-0.667 (inactive)	-1 (inactive)	0.799	0.264	1.4	0.847	2.06
C[C@@H]1C=CCC(=O)OC[C@H]2O[C@@H](C=C[C@@H]2O)[C@H](C)C=CCC(=O)OC[C@H]2O[C@H]1C=C[C@@H]2O	0.106	-0.145	-0.095	-0.282	1.53	1.83	0.307	1.75	-0.312	-0.304 (inactive)	0.375	-5.78 (inactive)	0.247 (inactive)	-0.724 (inactive)	0.412	0.357	0.997	0.515	2.24
CCOC(=O)C[C@H]1[C@H](OC(=O)c2ccccc2-c2ccccc2)[C@@H](NC(=O)C2CCCCC2)c2cc(OCCCO)ccc2N1C(=O)c1ccccc1	0.198	0.352	-0.268	0.334	0.392	1.39	1.33	0.845	-0.109	-0.539 (inactive)	0.364	-0.781 (inactive)	10.2 (active)	-0.278 (inactive)	0.0739	0.0131	0.128	0.197	1.1
Cc1ccc(S[C@]2(C(=O)NCCCN(C)C)CC(=O)N(C3CCCCC3)[C@@H]2c2ccc(CO)cc2I)cc1	0.731	-0.171	-0.471	-1.32	-0.351	-0.29	3.41	-0.695	-1.54	-1.38 (inactive)	-0.056	-6.58 (inactive)	-0.0243 (inactive)	1.42 (inactive)	-0.806	-0.128	0.0029	0.0812	0.0709
C=CCC(OC(C)=O)[C@@H]1[C@@H](N(Cc2cc3ccccc3o2)C(=O)c2ccc(C)cc2)c2cc(OCCCO)ccc2N1C(=O)c1ccc2ccccc2n1 (some centres undefined)	-0.88	-0.593	0.178	-0.589	0.573	-0.0362	1.57	-0.114	-0.475	-1.33 (inactive)	-0.0502	-0.17 (inactive)	5.44 (inactive)	-0.273 (inactive)	0.184	-0.0266	0.369	-0.368	0.609
Cc1ccc(N2C(=O)c3ccccc3[C@@H](C(=O)NCc3ccccc3)[C@@H]2c2ccc(CO)cc2)nc1	-0.841	-1.26	-0.289	-1.15	1.33	0.0049	1.35	-0.114	-1.19	-0.635 (inactive)	0.0687	-1.54 (inactive)	-0.0888 (inactive)	-1.02 (inactive)	-0.524	0.0028	0.628	0.276	0.311
CO[C@H]1COC(=O)[C@H](C)NC(=O)CC=C[C@@H](C)[C@H](NS(=O)(=O)c2ccc(C)cc2)COC(=O)[C@@H](OCc2ccccc2)C=C[C@@H]1C	-1.04	-0.515	0.269	-0.394	0.641	0.574	1.87	1.02	-0.609	-0.893 (inactive)	0.0746	0.0974 (inactive)	1.06 (inactive)	-0.594 (inactive)	-0.25	-0.261	0.196	0.316	0.96
COc1cccc([C@@H]2[C@@H](C)CC[C@H]3C(=O)N(C)[C@@H](C(C)C)C(=O)N23)c1	0.381	0.694	1.24	-0.0271	0.388	0.348	1.68	0.915	0.168	-1.56 (inactive)	0.0537	-0.205 (inactive)	2.9 (inactive)	-0.762 (inactive)	0.398	-0.0523	0.798	0.101	0.39
CO[C@H]1O[C@H](CO)[C@@H](OC(=O)Nc2ccc(Oc3ccccc3)cc2)[C@H](OC(=O)Nc2ccccc2-c2ccccc2)[C@H]1OC(=O)Nc1ccccc1-c1ccccc1	2.31	1.24	1.62	0.98	0.95	0.938	-1.28	0.62	1.38	-1.02 (inactive)	0.595	-6.08 (inactive)	-0.0017 (inactive)	-1.31 (inactive)	1.25	0.268	0.445	0.517	1.24
